Results filed as inconclusive are left out. A call without a number means that no potency is given here. Activity calls are given as the source filed them. Calls come from the whole dose curve; as a rule, active = well fitted inhibition curve with a large enough effect; inconclusive = small, poorly fitted or top-dose-only effect; inactive = no such curve, though single readings can be large or run the other way.
Potency is the fitted concentration of half-maximal effect.

The target of this experiment is N-terminal Xaa-Pro-Lys N-methyltransferase 1 (Homo sapiens) (UniProt Q9BV86). The experiment is described as follows: qHTS Assay for Inhibitors of N-terminal methyltransferase 1 (NTMT1): MTaseGlo Assay Confirmatory Screen, Round 1. As to conditions: Recombinant NTMT1, MTase-Glo SAH luminescence; series mostly up to 57.1 µM. An excerpt: Assay Submitter (PI): Rong Huang Ph.D, Purdue University, West Lafayette, IN 47907 The N-terminal methytransferase 1 is the first methyltransferase that methylates protein alpha-N-amines and plays an important role in regulating cell mitosis, chromatin interactions and DNA repair. It is observed to be over-expressed in various cancer patient tissues like malignant melanoma and colorectal cancer tissues. Knockdown of NTMT1 in cancer cells causes cell mitotic defects and enhances sensitivity to DNA damaging chemotherapeutics. […] These critical cellular processes in which NTMT1 is implicated, coupled with emerging links to cellular dysfunction, strengthen the inference that NTMT1 is a compelling novel anticancer target. Progress have been made in understanding the molecular properties of NTMT1 and the biological consequences of protein alpha-N-terminal methylation, but there are no specific small molecule probes available for NTMT1 to fully characterize its MTase activity. To address this unmet need, a panel of assay is created and established to enable quantitative high-throughput screening (qHTS) for novel, potent, and selective small molecule NTMT1 inhibitors. Two orthogonal qHTS that use different reagents (ThioGlo vs. MTaseGlo) are developed for primary robotic screening against the NCATS chemical library of more than 400,000 small molecules. Identified inhibitors are reacquired, validated, and further characterized. MTaseGlo Assay is a luminescence screen that measure the activity of methyltransferases based on the reaction product S-adenosyl homocysteine (SAH). The substrate SAM is converted to SAH upon enzyme activation. MTase-Glo reagent and detection solution convert SAH to ATP and measure the light from the luciferase reaction. […] Early Translation Branch (ETB) National Center for Advancing Translational Sciences (NCATS) National Institute of Health (NIH)
Sequence of N-terminal Xaa-Pro-Lys N-methyltransferase 1 (Homo sapiens) (Q9BV86 whole entry, looked up): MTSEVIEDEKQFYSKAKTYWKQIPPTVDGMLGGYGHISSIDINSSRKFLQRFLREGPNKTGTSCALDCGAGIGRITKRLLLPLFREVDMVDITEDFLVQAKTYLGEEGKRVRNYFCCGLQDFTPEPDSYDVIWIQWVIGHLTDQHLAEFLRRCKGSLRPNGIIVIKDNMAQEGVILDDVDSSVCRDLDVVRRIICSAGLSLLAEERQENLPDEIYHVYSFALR
Materials: NTMT1 enzyme, substrate SPKRIA, control peptide RCC1-6 is provided by the Huang laboratory. MTaseGlo Assay: In brief, 3 µL of enzyme mixture (final concentrations of 125 nM and 100 µM for NTMT1 and SAM, respectively) into all wells of a 1,536-well solid-bottom white plate (Greiner Bio One, Monroe, NC). 23 nL of DMSO or Ac-RCC1-10 (final concentration range 234 nM to 143 microM) was transferred via Wako Pin-tool (Wako Automation, Richmond, VA) and incubated (RT) for ~15 minutes. Next, 1 µL of substrate (final concentration 1 µM) or buffer was dispensed, and the reaction proceeded for 30 minutes (RT, protected from light) followed by a 1 microL addition of [5X] MTase-Glo Reagent(R). Samples were incubated (RT, protected from light) for 30 minutes to allow for SAH to be converted to ADP, followed by a 5 microL addition of [1X] MTase-Glo Detection Solution(R) to allow for ADP to be converted to ATP, which was then detected with a luciferase reaction. Samples were centrifuged for 15 seconds at 1,000 RPM's, followed by a RT incubation for 30 minutes. Plates were then read using Luminescence optics on a ViewLux detector. Data were normalized to no-enzyme (0% activity) and no-inhibitor (DMSO; 100%) controls, and the resulting percent inhibition data were fitted to a 4-parameter Hill equation using Graphpad Prism.
Take `COc1cc2c(NC3CCN(C(C)C)CC3)nc(N3CCCN(C)CC3)nc2cc1OCCOCCN(C)C`: the Potency entry was “inactive”.

For the compound `NC(=O)c1ccc[n+]([C@@H]2O[C@H](COP(=O)([O-])OP(=O)(O)OC[C@H]3O[C@@H](n4cnc5c(N)ncnc54)[C@H](O)[C@@H]3O)[C@@H](O)[C@H]2O)c1`, the Potency result is “inactive”.

As for `Nc1nc(Nc2ccccc2)nc2c1ncn2[C@@H]1O[C@@H](CO)[C@H](O)[C@H]1O`, the Potency result was “inactive”.

Regarding `Nc1nc(Nc2ccccc2)nc2c1ncn2[C@@H]1O[C@H](CO)C(O)[C@H]1O` (stereo not given in full), the Potency result was “inactive”.

Take `O=c1[nH]cnc2c1ncn2C1O[C@H](CO)[C@@H](O)[C@H]1O` (stereo not given in full): the Potency result is “inactive”.

As for `Nc1nc(Cl)nc2c1ncn2[C@@H]1O[C@H](COP(=O)(O)OP(=O)(O)OP(=O)(O)O)C(O)[C@H]1O` (stereo not given in full), the Potency entry was “inactive”.

As for `O=C(Nc1ncnc2c1ncn2[C@@H]1O[C@@H]2COP(=O)(O)O[C@H]2[C@H]1O)c1ccccc1`, the Potency entry is “inactive”.

As to `COc1cc2c(NC3CCN(C(C)C)CC3)nc(N3CCCN(C)CC3)nc2cc1OCCOCCN1CCCC1`, the Potency entry was “inactive”.

For `COc1cc2c(NC3CCN(C(C)C)CC3)nc(N3CCCN(C(C)C)CC3)nc2cc1OCCOCCN(C)C`, the Potency entry was “inactive”.

Regarding `Nc1nc(Cl)nc2c1ncn2[C@H]1C[C@H](O)[C@@H](CO)O1`, the Potency result is “inactive”.

In the case of `COc1cc2c(NC3CCN(C)CC3)nc(N3CCCN(C)CC3)nc2cc1OCC1CCNCC1`, the Potency entry is “inactive”.

As for `COc1cc2c(NC3CCN(C)CC3)nc(N3CCCN(C)CC3)nc2cc1OCCOCCN(C)C`, the Potency entry was “inactive”.

With `Nc1ncnc2c1ncn2[C@@H]1O[C@H](CO)[C@@H](O)[C@H]1O`, the Potency entry is “inactive”.

Consider `Nc1ncnc2c1ncn2[C@H]1C[C@H](O)[C@@H](CO)O1`, for which the Potency result is “inactive”.

Regarding `Nc1ncnc2c1ncn2[C@@H]1O[C@H](CO)C(O)[C@H]1O` (stereo not given in full), the Potency result was “inactive”.

In the case of `CSCC1OC(n2cnc3c(N)ncnc32)C(O)C1O` (stereo not given), the Potency entry was “inactive”.

`COc1cc2nc(N3CCN(C)CC3)nc(NC3CC3)c2cc1OC`: the Potency entry was “inactive”.

On to `COc1cc2nc(N3CCN(C)CC3)nc(NC3CCN(Cc4ccccc4)CC3)c2cc1OC`, for which the Potency entry is “inactive”.

Turning to `CCN(CC)c1nc(NC2CCN(C)CC2)c2cc(OC)c(OC)cc2n1`, the Potency result is “inactive”.

For `CCC(CC)n1ccc2c(C(=O)NCc3c(C)cc(C)[nH]c3=O)cc(C#N)cc21`, the Potency result is “inactive”.

Turning to `COc1cc2c(NC3CCN(C(C)C)CC3)nc(N3CCCN(C)CC3)nc2cc1OCCCN(C)C`, the Potency result was “inactive”.

Consider `CNC(=O)[C@H]1O[C@@H](n2cnc3c(NCc4ccc(N)cc4)ncnc32)[C@H](O)[C@@H]1O`, for which the Potency result is “inactive”.

In the case of `C=C1OC(CO)(n2cnc3c(N)ncnc32)C(O)C1O` (stereo not given), the Potency result was “inactive”.

Take `COc1cc2nc(NC3CCN(C)CC3)nc(NC3CCN(C)CC3)c2cc1OC`: the Potency entry is “inactive”.

For the compound `CNc1ncnc2c1ncn2[C@@H]1O[C@H](CO)[C@@H](O)[C@H]1O`, the Potency result was “inactive”.

As for `COc1cc2nc(N3CCN(C)CC3)nc(NC3CCCC3)c2cc1OC`, the Potency result was “inactive”.

`Nc1ncnc2c1ncn2C1O[C@H](COP(=O)(O)O)[C@@H](O)[C@H]1O` (stereo not given in full): the Potency entry is “inactive”.

For `COc1cc2nc(N3CCCN(C)CC3)nc(NC(C)C)c2cc1OC`, the Potency entry was “inactive”.

For the compound `CSc1nc(N)c2ncn([C@@H]3O[C@H](COP(=O)(O)OP(=O)(O)OP(=O)(O)O)[C@@H](O)[C@H]3O)c2n1`, the Potency entry was “inactive”.

As to `COc1cc2nc(N3CCN(C(N)=O)CC3)nc(NC3CC3)c2cc1OC`, the Potency result is “inactive”.

On to `C=C1O[C@@](CO)(n2cnc3c(N)ncnc32)[C@H](O)[C@@H]1O`, for which the Potency entry is “inactive”.

As for `COc1cc2nc(N3CCCN(C)CC3)nc(NC3CCN(C)C3)c2cc1OC` (stereo not given), the Potency result was “inactive”.

As for `COc1cc2nc(N3CCCCC3)nc(NC3CCN(Cc4ccccc4)CC3)c2cc1OC`, the Potency result was “inactive”.

`OCC1OC(n2cnc3c(NO)ncnc32)C(O)C1O` (stereo not given): the Potency entry is “inactive”.

Take `NC[C@H]1O[C@@H](n2cnc3c(N)ncnc32)[C@H](O)[C@@H]1O`: the Potency is 19.3 µM (active).

`COc1cc2c(NC3CCN(C)CC3)nc(N3CCCN(C)CC3)nc2cc1OCCN(C)CCN(C)C`: the Potency result was “inactive”.

For `COc1cc2nc(N(C)C)nc(NC3CC3)c2cc1OC`, the Potency result was “inactive”.

In the case of `COc1cc2nc(N3CCCN(C)CC3)nc(N(C)C)c2cc1OC`, the Potency result was “inactive”.

`COC(=O)c1ccc2c(c1)nc(NC(=O)c1ccccc1)n2CCCc1ccccc1`: the Potency entry is “inactive”.

As for `Nc1nc(Cl)nc2c1ncn2[C@@H]1O[C@H](COP(=O)(O)OP(=O)(O)OP(=O)(O)O)[C@@H](O)[C@H]1O`, the Potency entry was “inactive”.
